Measurements published in PubChem BioAssay (EPA / NIEHS).
Inconclusive results are not listed. Activity calls are given as the source filed them. How the source made its calls, unless noted: active means hit-call score of the fitted dose curve at least 0.9, where 1 is the maximum; inactive means score below 0.9.

Legend:
[1] = target: human Peroxisome Proliferator-activated Receptor delta (PPARd), PPARD (gene 5467) (UniProt Q03181); experiment: ATG_PPARd_TRANS: Attagene TRANS-FACTORIAL HepG2 Assay for human Peroxisome Proliferator-activated Receptor delta (PPARd) (AID 2283002; active means hit-call score of the fitted dose curve at least 0.9, where 1 is the maximum)
In short: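 Multiplexed trans-activation format: HepG2 liver cells expressing exogenous NR-Gal4 chimeras and GAL4-UAS reporters were exposed for 24 h. Reporter mRNA was detected by RT-PCR with capillary electrophoresis fluorescence; activity fitted as gain of signal relative to DMSO.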

[2] = target: Peroxisome proliferator-activated receptor gamma (Homo sapiens) (UniProt P37231); experiment: ATG_PPARg_TRANS: Attagene TRANS-FACTORIAL HepG2 Assay for human Peroxisome Proliferator-activated Receptor-gamma (PPARg) (AID 2283007; active means hit-call score of the fitted dose curve at least 0.9, where 1 is the maximum)
In short: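 Liver-derived HepG2 cells expressing an exogenous NR-Gal4 chimera alongside GAL4-UAS reporter genes; 24 h exposure. Fluorescence of reporter RT-PCR products, separated by capillary electrophoresis, gives mRNA induction relative to DMSO.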

[3] = target: Nuclear receptor subfamily 1 group I member 2 (Homo sapiens) (UniProt O75469); experiment: ATG_PXR_TRANS: Attagene TRANS-FACTORIAL HepG2 Assay for human Pregnane X Receptor (PXR) (AID 2283008; active means hit-call score of the fitted dose curve at least 0.9, where 1 is the maximum)
In short: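 HepG2 cells transiently transfected with GAL4-UAS reporter units and PXR-Gal4 chimera, exposed 24 h. Reporter mRNA quantified by RT-PCR, fluorescent labelling, HpaI digestion and capillary electrophoresis; gain of signal vs DMSO.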

[4] = target: Retinoic acid receptor RXR-alpha (Homo sapiens) (UniProt P19793); experiment: ATG_RXRa_TRANS: Attagene TRANS-FACTORIAL HepG2 Assay for human Retinoid X Receptor alpha (RXRa) (AID 2283012; active means hit-call score of the fitted dose curve at least 0.9, where 1 is the maximum)
In short: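 HepG2 cells transiently transfected with multiplexed GAL4-UAS reporter units and chimeric NR-GAL4 fusions, dosed 24 h. Reporter mRNA measured by RT-PCR, FAM labelling, HpaI digestion and capillary electrophoresis; gain-of-signal fitted relative to DMSO baseline.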

[5] = target: human Retinoic Acid Receptor gamma (RARg), RARG (gene 5916) (UniProt P13631); experiment: ATG_RARg_TRANS: Attagene TRANS-FACTORIAL HepG2 Assay for human Retinoic Acid Receptor gamma (RARg) (AID 2283009; active means hit-call score of the fitted dose curve at least 0.9, where 1 is the maximum)
In short: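 HepG2 cells transiently transfected with multiplexed reporter units expressing chimeric RARg-GAL4 and GAL4-UAS-driven reporters; 24 h compound exposure. Reporter mRNA quantified by RT-PCR with fluorescent labelling and capillary electrophoresis; gain-of-signal fitted relative to DMSO baseline.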

[6] = target: human RAR-related Orphan Receptor gamma (RORg), RORC (gene 6097) (UniProt P51449); experiment: ATG_RORg_TRANS: Attagene TRANS-FACTORIAL HepG2 Assay for human RAR-related Orphan Receptor gamma (RORg) (AID 2283011; active means hit-call score of the fitted dose curve at least 0.9, where 1 is the maximum)
In short: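 Readout: reporter transcript induction (RT-PCR, fluorescent primer extension, capillary electrophoresis) after 24 h compound exposure of transiently transfected HepG2 cells carrying a RORg-Gal4 chimera and GAL4-UAS reporters; DMSO served as baseline, with increasing signal fitted.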

[7] = read-out: Intercellular Adhesion Molecule 1 (ICAM1), ICAM1 (gene 3383); experiment: BSK_3C_ICAM1: BioMAP Diversity Plus: 3C Assay for Intercellular Adhesion Molecule 1 (ICAM1) Biomarker Activity (AID 2283003); settings: primary human endothelial cells (HUVEC); actives raise or lower the signal
In short: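 Primary human umbilical vein endothelial cells in the BioMAP 3C system were exposed to chemicals for 24 h, then ICAM-1 was quantified by ELISA. Activity was fitted bidirectionally against the DMSO negative control baseline.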

[8] = BSK_3C_Proliferation: Cell Proliferation Assessment in the BioMAP Diversity Plus: 3C Assay (AID 2283006); settings: primary human endothelial cells (HUVEC)
In short: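 Human umbilical vein endothelial cells were grown sub-confluent and exposed to chemical for 48 h, then fixed with 10% TCA and stained with 0.1% sulforhodamine B; absorbance at 560 nm gave relative cell number, fitted bidirectionally against DMSO baseline.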

[9] = read-out: E-selectin (Homo sapiens) (UniProt P16581); experiment: BSK_3C_Eselectin: BioMAP Diversity Plus: 3C Assay for Eselectin Biomarker Activity (AID 2283015); settings: primary human endothelial cells (HUVEC); actives raise or lower the signal;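 further: cell surface E-selectin protein quantified by ELISA 24 h after dosing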
In short: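 Primary human umbilical vein endothelial cells (3C system) were dosed with chemical and cell-surface E-selectin measured by ELISA 24 h later. Bidirectional curve fitting used DMSO as negative control and baseline.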

[10] = read-out: Interleukin-1 alpha (IL1a), IL1A (gene 3552); experiment: BSK_BE3C_IL1a: BioMAP Diversity Plus: BE3C Assay for Interleukin-1 alpha (IL1a) Biomarker Activity (AID 2283016); settings: primary human bronchial epithelial cells; actives raise or lower the signal
In short: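 Human primary bronchial epithelial cells (BE3C system) were dosed with compound and IL-1a measured by ELISA 24 h later. Activity was fitted bidirectionally against DMSO baseline; cytotoxicity was tracked in parallel cultures by SRB total-protein staining.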

[11] = read-out: Monocyte Chemoattractant Protein-1 (MCP1), CCL2 (gene 6347); experiment: BSK_3C_MCP1: BioMAP Diversity Plus: 3C Assay for Monocyte Chemoattractant Protein-1 (MCP1) Biomarker Activity (AID 2283017); settings: primary human endothelial cells (HUVEC); actives raise or lower the signal
In short: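 Primary human umbilical vein endothelial cells (3C system) were exposed to test chemical for 24 h, after which MCP-1 was quantified by ELISA. Activity was fitted bidirectionally against DMSO as negative control and baseline.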

[12] = read-out: Monocyte Chemoattractant Protein-1 (MCP1), CCL2 (gene 6347); experiment: BSK_4H_MCP1: BioMAP Diversity Plus: 4H Assay for Monocyte Chemoattractant Protein-1 (MCP1) Biomarker Activity (AID 2283018); settings: primary human endothelial cells (HUVEC); actives raise or lower the signal
In short: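 Human umbilical vein endothelial cells (4H system) dosed with chemical; MCP-1 measured by ELISA 24 h after dosing. Bidirectional curve fitting against DMSO negative control as baseline; parallel SRB total-protein staining tracks overt cytotoxicity.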

[13] = read-out: Human Leukocyte Antigen - DR isotype (HLADR), HLA-DRA (gene 3122); experiment: BSK_3C_HLADR: BioMAP Diversity Plus: 3C Assay for Human Leukocyte Antigen - DR isotype (HLADR) Biomarker Activity (AID 2283019); settings: primary human endothelial cells (HUVEC); actives raise or lower the signal
In short: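 Primary human umbilical vein endothelial cells (3C system) were dosed with compound and cell-surface HLA-DR was quantified by ELISA at 24 h. Activity was fitted bidirectionally against DMSO as negative control and baseline.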

[14] = read-out: Interleukin-8 (IL8), CXCL8 (gene 3576); experiment: BSK_3C_IL8: BioMAP Diversity Plus: 3C Assay for Interleukin-8 (IL8) Biomarker Activity (AID 2283020); settings: primary human endothelial cells (HUVEC); actives raise or lower the signal
In short: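 Primary human umbilical vein endothelial cells (3C system) were exposed to test chemical for 24 h, then IL-8 was quantified by ELISA. Responses were fitted bidirectionally against DMSO vehicle as baseline.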

[15] = read-out: Monokine induced gamma interferon (MIG), CXCL9 (gene 4283); experiment: BSK_3C_MIG: BioMAP Diversity Plus: 3C Assay for Monokine induced gamma interferon (MIG) Biomarker Activity (AID 2283021); settings: primary human endothelial cells (HUVEC); actives raise or lower the signal
In short: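 Primary human umbilical vein endothelial cells in the 3C system were exposed to chemical for 24 h, after which MIG was quantified by ELISA. Activity was fitted bidirectionally against DMSO as negative control and baseline.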

[16] = BSK_3C_SRB: Viability Assessment in the BioMAP Diversity Plus: 3C Assay (AID 2283023); settings: primary human endothelial cells (HUVEC);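 further: fitted both ways against DMSO so a hit may be signal rise or drop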
In short: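 Primary human umbilical vein endothelial cells in the 3C system were read 24 h after compound dosing. Total protein was stained with 0.1% sulforhodamine B after 10% TCA fixation and read at 560 nm, with bidirectional fitting against DMSO as baseline.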

[17] = target: human RAR-related Orphan Receptor beta (RORb), RORB (gene 6096) (UniProt Q92753); experiment: ATG_RORb_TRANS: Attagene TRANS-FACTORIAL HepG2 Assay for human RAR-related Orphan Receptor beta (RORb) (AID 2283010; active means hit-call score of the fitted dose curve at least 0.9, where 1 is the maximum)
In short: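 HepG2 cells were transiently transfected with multiplexed GAL4-UAS reporter units expressing chimeric nuclear receptor–GAL4 proteins, then dosed for 24 h. Reporter mRNA was quantified by RT-PCR with fluorescent labelling and capillary electrophoresis; gain of signal was fitted relative to DMSO.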

[18] = target: human Retinoid X Receptor beta (RXRb), RXRB (gene 6257) (UniProt P28702); experiment: ATG_RXRb_TRANS: Attagene TRANS-FACTORIAL HepG2 Assay for human Retinoid X Receptor beta (RXRb) (AID 2283013; active means hit-call score of the fitted dose curve at least 0.9, where 1 is the maximum)
In short: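 HepG2 cells transiently transfected with multiplexed reporter units driven by GAL4-UAS and exogenous chimeric NR-Gal4 proteins; treated 24 h. Reporter mRNA measured by RT-PCR, 6-FAM labelling and capillary electrophoresis; gain-of-signal fitted versus DMSO baseline.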

[19] = target: human Vitamin D Receptor (VDR), VDR (gene 7421) (UniProt P11473); experiment: ATG_VDR_TRANS: Attagene TRANS-FACTORIAL HepG2 Assay for human Vitamin D Receptor (VDR) (AID 2283022; active means hit-call score of the fitted dose curve at least 0.9, where 1 is the maximum)
In short: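 HepG2 cells were transiently transfected with multiple GAL4-UAS reporter units, so signal reflects exogenous chimeric receptor-Gal4 activity. After 24 h compound exposure, reporter mRNA was measured by RT-PCR, fluorescent labelling and capillary electrophoresis, fitted for gain of signal versus DMSO.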

[20] = target: human Thyroid Receptor alpha (THRa1), THRA (gene 7067) (UniProt P10827); experiment: ATG_THRa1_TRANS: Attagene TRANS-FACTORIAL HepG2 Assay for human Thyroid Receptor alpha (THRa1) (AID 2283014; active means hit-call score of the fitted dose curve at least 0.9, where 1 is the maximum)
In short: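 HepG2 cells transiently transfected with multiplexed GAL4-UAS reporter units for exogenous chimeric THRa1-Gal4; reporter mRNA measured 24 h after dosing by RT-PCR, 6-FAM labelling, HpaI digestion and capillary electrophoresis. Gain-of-signal fitted versus DMSO baseline.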

Measured: AC50

Chain of human Thyroid Receptor alpha (THRa1), THRA (gene 7067) (P10827 whole entry, looked up, the tested form may be a part): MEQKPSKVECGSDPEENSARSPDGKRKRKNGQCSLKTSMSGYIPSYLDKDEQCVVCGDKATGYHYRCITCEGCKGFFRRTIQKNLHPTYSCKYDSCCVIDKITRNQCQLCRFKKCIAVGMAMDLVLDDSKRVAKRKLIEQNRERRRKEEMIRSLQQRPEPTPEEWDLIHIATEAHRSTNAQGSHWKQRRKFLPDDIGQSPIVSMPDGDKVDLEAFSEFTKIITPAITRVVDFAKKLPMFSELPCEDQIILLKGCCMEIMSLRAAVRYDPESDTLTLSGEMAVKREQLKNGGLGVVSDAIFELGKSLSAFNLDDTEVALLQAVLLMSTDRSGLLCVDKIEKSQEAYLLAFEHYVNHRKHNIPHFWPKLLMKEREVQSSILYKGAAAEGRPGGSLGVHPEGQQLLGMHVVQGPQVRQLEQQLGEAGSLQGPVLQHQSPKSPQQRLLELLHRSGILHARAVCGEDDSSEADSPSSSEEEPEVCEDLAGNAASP
Chain of human Retinoic Acid Receptor gamma (RARg), RARG (gene 5916) (P13631 whole entry, looked up, the tested form may be a part): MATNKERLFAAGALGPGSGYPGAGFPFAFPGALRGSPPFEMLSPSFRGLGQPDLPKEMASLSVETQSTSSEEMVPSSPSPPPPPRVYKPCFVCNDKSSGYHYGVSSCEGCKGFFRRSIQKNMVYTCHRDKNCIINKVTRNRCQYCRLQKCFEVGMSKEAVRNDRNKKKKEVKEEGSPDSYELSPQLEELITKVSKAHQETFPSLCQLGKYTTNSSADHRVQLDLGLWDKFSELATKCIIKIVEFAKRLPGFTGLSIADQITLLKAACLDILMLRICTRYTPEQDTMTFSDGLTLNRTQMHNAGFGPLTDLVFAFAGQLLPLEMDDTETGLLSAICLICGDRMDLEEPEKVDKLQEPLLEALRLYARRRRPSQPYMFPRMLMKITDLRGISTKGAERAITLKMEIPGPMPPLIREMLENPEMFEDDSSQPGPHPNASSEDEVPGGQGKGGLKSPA
Chain of Retinoic acid receptor RXR-alpha (Homo sapiens) (P19793 whole entry, looked up, the tested form may be a part): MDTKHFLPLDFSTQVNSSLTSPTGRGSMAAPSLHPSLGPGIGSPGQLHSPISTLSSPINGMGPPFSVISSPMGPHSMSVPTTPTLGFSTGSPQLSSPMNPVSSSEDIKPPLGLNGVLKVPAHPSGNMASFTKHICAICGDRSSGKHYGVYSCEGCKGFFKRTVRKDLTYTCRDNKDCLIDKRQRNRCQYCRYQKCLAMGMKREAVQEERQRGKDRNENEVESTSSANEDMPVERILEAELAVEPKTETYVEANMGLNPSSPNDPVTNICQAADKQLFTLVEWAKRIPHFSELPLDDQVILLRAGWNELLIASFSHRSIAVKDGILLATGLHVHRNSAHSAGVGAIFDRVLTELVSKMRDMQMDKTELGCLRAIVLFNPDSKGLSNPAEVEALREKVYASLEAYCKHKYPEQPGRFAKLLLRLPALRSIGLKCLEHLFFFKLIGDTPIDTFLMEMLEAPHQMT
Chain of E-selectin (Homo sapiens) (P16581 whole entry, looked up): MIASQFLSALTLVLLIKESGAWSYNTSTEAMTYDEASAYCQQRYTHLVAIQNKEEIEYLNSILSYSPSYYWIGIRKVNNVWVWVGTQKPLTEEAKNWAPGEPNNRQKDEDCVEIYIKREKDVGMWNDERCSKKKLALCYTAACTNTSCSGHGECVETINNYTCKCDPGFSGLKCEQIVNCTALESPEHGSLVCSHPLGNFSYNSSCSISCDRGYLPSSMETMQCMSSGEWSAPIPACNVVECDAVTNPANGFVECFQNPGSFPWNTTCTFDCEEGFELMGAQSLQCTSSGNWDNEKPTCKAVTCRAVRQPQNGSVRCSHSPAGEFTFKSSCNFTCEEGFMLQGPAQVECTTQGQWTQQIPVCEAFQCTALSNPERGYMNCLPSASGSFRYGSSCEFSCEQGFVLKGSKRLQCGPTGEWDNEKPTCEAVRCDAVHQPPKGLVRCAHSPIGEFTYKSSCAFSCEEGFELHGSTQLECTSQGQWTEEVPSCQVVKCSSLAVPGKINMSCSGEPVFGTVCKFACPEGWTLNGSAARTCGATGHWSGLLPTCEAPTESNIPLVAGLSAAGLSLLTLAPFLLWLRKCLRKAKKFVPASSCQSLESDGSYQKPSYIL
Chain of Peroxisome proliferator-activated receptor gamma (Homo sapiens) (P37231 whole entry, looked up, the tested form may be a part): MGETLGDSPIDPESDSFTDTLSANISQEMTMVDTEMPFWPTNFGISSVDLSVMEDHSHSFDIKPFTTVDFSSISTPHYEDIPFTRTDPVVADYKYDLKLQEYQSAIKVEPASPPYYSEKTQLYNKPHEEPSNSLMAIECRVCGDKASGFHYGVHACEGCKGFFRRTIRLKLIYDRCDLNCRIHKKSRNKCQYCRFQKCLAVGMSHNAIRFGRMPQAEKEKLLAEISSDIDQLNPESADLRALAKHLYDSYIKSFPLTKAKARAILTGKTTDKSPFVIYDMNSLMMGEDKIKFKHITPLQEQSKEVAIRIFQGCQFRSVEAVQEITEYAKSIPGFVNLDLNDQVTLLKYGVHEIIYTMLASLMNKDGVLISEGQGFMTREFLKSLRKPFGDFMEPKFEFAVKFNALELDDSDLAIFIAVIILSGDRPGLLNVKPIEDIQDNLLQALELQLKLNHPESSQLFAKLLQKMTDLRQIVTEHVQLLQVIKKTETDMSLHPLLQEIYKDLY
Chain of human RAR-related Orphan Receptor beta (RORb), RORB (gene 6096) (Q92753 whole entry, looked up, the tested form may be a part): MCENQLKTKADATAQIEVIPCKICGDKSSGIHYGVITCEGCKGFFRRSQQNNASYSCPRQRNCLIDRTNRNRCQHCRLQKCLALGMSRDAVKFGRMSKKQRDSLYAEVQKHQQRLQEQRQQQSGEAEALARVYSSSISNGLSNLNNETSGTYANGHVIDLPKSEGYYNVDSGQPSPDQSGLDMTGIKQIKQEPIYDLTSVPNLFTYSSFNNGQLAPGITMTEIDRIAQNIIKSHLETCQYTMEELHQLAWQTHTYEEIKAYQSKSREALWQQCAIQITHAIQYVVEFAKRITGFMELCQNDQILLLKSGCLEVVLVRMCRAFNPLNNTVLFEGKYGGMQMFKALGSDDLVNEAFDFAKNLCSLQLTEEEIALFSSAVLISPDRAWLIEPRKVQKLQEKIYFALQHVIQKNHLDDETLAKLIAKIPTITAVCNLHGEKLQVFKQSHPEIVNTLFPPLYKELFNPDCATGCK
Chain of human Retinoid X Receptor beta (RXRb), RXRB (gene 6257) (P28702 whole entry, looked up, the tested form may be a part): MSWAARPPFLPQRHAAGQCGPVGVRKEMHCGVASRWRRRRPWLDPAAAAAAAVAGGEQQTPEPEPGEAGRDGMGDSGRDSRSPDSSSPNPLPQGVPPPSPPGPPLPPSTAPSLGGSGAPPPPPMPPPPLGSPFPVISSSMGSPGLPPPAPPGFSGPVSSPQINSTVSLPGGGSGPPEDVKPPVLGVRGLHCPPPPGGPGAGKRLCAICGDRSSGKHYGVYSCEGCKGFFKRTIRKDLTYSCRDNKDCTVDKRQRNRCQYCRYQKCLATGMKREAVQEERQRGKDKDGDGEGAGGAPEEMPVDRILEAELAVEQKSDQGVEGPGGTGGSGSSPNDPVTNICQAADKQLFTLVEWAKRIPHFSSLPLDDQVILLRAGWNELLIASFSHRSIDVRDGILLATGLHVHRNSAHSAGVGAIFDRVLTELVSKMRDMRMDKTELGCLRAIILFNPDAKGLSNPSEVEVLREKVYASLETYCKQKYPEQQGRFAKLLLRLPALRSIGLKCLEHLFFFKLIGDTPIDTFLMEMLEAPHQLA
Chain of human Peroxisome Proliferator-activated Receptor delta (PPARd), PPARD (gene 5467) (Q03181 whole entry, looked up, the tested form may be a part): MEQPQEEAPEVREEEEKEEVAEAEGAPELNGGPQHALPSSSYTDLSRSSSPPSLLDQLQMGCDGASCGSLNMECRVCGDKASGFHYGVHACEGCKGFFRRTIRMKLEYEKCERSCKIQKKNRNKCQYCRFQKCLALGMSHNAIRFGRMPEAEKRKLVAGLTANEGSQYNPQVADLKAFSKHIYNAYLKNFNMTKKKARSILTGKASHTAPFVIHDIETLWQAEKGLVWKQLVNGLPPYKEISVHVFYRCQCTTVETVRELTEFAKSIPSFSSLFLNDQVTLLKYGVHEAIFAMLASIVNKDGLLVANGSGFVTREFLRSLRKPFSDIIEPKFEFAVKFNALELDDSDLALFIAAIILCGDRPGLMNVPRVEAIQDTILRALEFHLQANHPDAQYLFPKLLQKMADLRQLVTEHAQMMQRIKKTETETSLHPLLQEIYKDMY
Chain of human RAR-related Orphan Receptor gamma (RORg), RORC (gene 6097) (P51449 whole entry, looked up, the tested form may be a part): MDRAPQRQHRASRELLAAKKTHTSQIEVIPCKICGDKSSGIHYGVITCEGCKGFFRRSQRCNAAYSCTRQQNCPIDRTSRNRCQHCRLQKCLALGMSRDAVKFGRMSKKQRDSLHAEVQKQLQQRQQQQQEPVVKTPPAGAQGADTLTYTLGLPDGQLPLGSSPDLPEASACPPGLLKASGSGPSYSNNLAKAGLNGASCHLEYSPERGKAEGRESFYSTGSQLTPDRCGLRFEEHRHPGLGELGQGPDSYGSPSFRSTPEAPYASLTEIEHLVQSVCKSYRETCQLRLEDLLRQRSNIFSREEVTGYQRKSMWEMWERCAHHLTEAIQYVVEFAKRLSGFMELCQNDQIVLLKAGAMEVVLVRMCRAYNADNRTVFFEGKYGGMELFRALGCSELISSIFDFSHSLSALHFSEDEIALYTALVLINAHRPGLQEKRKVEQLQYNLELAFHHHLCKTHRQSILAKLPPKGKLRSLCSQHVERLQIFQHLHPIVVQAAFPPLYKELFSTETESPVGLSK
Chain of human Vitamin D Receptor (VDR), VDR (gene 7421) (P11473 whole entry, looked up, the tested form may be a part): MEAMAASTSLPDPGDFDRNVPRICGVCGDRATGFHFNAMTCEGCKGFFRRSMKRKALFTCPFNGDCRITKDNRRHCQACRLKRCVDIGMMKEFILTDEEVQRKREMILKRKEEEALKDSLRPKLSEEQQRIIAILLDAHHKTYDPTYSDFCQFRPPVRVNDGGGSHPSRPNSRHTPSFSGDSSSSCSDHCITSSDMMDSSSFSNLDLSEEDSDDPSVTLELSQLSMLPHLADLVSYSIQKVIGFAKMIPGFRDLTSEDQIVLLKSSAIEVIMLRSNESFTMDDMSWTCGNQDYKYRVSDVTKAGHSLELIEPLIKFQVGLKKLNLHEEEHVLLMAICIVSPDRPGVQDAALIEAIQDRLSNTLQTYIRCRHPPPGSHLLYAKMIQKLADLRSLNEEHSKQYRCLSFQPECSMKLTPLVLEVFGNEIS

FC(F)(F)c1ccc(Cl)cc1
inactive: [1] | [2] | [3] | [4]

O=c1[nH]c2ccccc2c(=O)o1
inactive: [1] | [2] | [3] | [5] | [6] | [4]

COP(=O)(CCC(=O)NCO)OC
not listed: [3] | [5] | [6] | [17] | [18] | [19] | [20]
inactive: all other assays above

CSC(C)(C)C=NO
not listed: [2] | [3] | [5] | [6] | [20]
inactive: all other assays above

CC1=C(C(=O)Nc2ccccc2)S(=O)(=O)CCO1
active: [2] 1.9 µM
inactive: [1] | [4]

CC(Cl)CN(C)C (stereo unspecified)
active: [13] 7.97 µM
not listed: [2] | [3] | [5] | [6] | [18] | [20]
inactive: all other assays above

N#C/C=C/c1ccccc1
active: [2] 10.1 µM
inactive: [1] | [3] | [5] | [17] | [6] | [18] | [20]

[N-]=[N+]=[N-]
not listed: [2] | [3] | [4] | [5] | [17] | [18] | [19]
inactive: all other assays above

CC(=O)CCc1ccc2c(c1)OCO2
inactive: [1] | [2] | [4] | [18]

CO/N=C(/C(=O)OC)c1ccccc1COc1ccccc1C
inactive: [1] | [5] | [17] | [4] | [18] | [20] | [19]
active: [3] 4.28 µM

CCOS(=O)(=O)OCC
not listed: [2] | [3] | [4] | [5] | [6] | [17] | [18] | [19]
inactive: all other assays above

c1cc2c3c(cccc3c1)CC2
not listed: [1] | [4] | [17] | [19]
inactive: all other assays above
